# Screening results as filed in PubChem.
# Rows were chosen to be rich in hits. Some 4.8% of all compounds tested hit in one or more screens of this group.
# hgDAF12 agonist: activates the H. glycines DAF-12 receptor ligand-binding domain; HEK293 GAL4-hgDAF12 UAS-luciferase reporter, agonist luminescence; normalized to butyrate control; 370,000 compounds, 1.8% hits; activation, % at 6.8 µM;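 active = activation above a cutoff set at the mean of all screened compounds plus 3 SD, cut at about 10% in these data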
# ssDAF-12 act: activates DAF-12 receptor from parasite S. stercoralis; HEK293 ssDAF-12/GRIP1 lit1-tk-luc reporter, luminescence; % of 3 µM dafachronic acid response; activation, % at 6.8 µM; 370,000 compounds, 1% hits; AID 652126;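 active = activation above the mean over all tested compounds plus 3 SD, cut at about 0.9% in these data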
# SMARCA2 act: activators of SMARCA2 function | MG213 cells, MMTV-luciferase reporter, dexamethasone, overnight | activation, % at 9.1 µM | 370,000 compounds, 1% hits | AID 652017; in the data active = activation above about 7.8%
# DAX1 inh-1: blocks DAX1 repression of SF-1 activated StAR promoter; 370,000 compounds, 1.1% hits; HEK293T StAR-luciferase reporter, SF-1/DAX-1 repression relief; AID 652010; inhibition, % at 6.8 µM;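 active = inhibition above the mean over all tested compounds plus 3 SD, cut at about 3.6% in these data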;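 also: higher inhibition means more luminescence from relief of DAX-1 repression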
# DAX1 inh-2: NR0B1 (DAX1) inhibition. inhibition, % at 6.75 µM. P51843. 340,000 compounds, 0.99% hits. AID 504766. HEK293 Gal4-DAX1 luciferase reporter, luminescence;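 active = inhibition above the mean over all tested compounds plus 3 SD, cut at about 4.2% in these data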;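 also: inhibition shows as a rise in luminescence from relieved DAX1 repression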
# Target sequence (P51843 207-470 limits assumed): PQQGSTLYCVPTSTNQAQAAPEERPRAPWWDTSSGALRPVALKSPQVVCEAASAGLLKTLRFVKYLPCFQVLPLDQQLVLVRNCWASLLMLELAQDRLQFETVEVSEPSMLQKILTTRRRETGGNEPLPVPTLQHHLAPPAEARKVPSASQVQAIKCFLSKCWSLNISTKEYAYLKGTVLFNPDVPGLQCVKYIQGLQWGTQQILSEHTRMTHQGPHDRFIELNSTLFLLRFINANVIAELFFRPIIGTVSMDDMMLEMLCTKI
# hcDAF12 agonist: H. contortus DAF-12 activation, primary screen; 370,000 compounds, 1.4% hits; activation, % at 6.8 µM; HEK293 hcDAF-12 lit1-tk-luc reporter, luminescence; 0% DMSO, 100% Δ7-dafachronic acid;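 active = activation above the mean of all tested compounds plus 3 SD, cut at about 5.5% in these data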
# Numbers stand for hits; 0 = inactive; - = no result given.
SMILES,hgDAF12 agonist,ssDAF-12 act,SMARCA2 act,DAX1 inh-1,DAX1 inh-2,hcDAF12 agonist
Cc1nn(Cc2ccc(F)cc2)c2sc(C(=O)Nc3ccccc3N3CCOCC3)cc12,0,0,0,0,0,0
Cc1cccc(NC(=O)NCc2ccc3c(c2)OCO3)c1,0,0,0,4.4,0,0
CCCc1nc2c3ccccc3ccn2c1Cc1cccc(F)c1,0,1.1,0,0,-,0
CN(C)c1ccc(CN(CC2CCCO2)C(=O)c2cccs2)cc1 (centres undefined),0,0,0,0,0,0
CC(C)OCCCNC(=S)NNC(=O)c1ccc(Cl)c(Cl)c1,11,0,0,0,0,0
Cn1c(=O)n(C)c2cc(NC(=O)CSc3nc4ccccc4c(=O)[nH]3)ccc21,0,0,0,0,4.7,0
CCOc1ccccc1C(=O)N[C@H](C(=O)Nc1nc2c(s1)CCCC2)C(C)C,0,4.1,0,0,0,0
Cc1ccc(/C=N/Nc2ncnc3nc[nH]c23)cc1,0,0,0,0,5.6,0
C[C@@H]1CN([C@H](C)CO)C(=O)CCCn2nncc2CO[C@H]1CN(C)C(=O)C1CCCCC1,0,0,0,0,0,0
CS(=O)(=O)N1CCN(c2ccc(NC(=O)c3ccc(Br)o3)cc2)CC1,0,0,0,0,0,0
COc1ccc(CCNS(=O)(=O)CCNC(=O)c2ccccc2)cc1,0,0,0,0,0,0
c1csc(-c2cnc3ccccc3n2)c1,0,0,0,0,0,0
O=C(O)CN=C(NS(=O)(=O)c1ccc(Cl)cc1)c1ccc(F)cc1,0,0,0,0,6.0,0
CSCc1ccc(C(=O)NCc2ccc(C)cc2)cc1,0,0,0,0,0,0
O=S(=O)(c1ccc2ccccc2c1)N1CCN(C2CCN(Cc3ccccc3)CC2)CC1,0,0,0,0,0,0
O=C(O)CN1C(=O)/C(=C/c2ccccc2Cl)Oc2ccccc21,0,0,0,0,0,0
O=C(CSc1nc2ccccc2[nH]1)c1ccc2c(c1)OCO2,0,0,0,0,6.0,0
O=C(O)c1ccc(N=Nc2c(O)[nH]c3ccc(Br)cc23)cc1,11,0,0,0,0,0
Cc1ccccc1C(=O)Nc1nnc(SCC(=O)NCc2ccco2)s1,12,0,0,8.0,0,5.9
CC(=O)c1sc(-c2ccccc2)cc1N,0,0,0,0,-,0
CCOC(=O)CSc1nc2ccccc2c(=O)n1NC(=O)c1ccccc1,11,1.1,0,3.9,0,0
CC(OC(=O)CNC(=O)c1ccco1)C(=O)N(C)c1ccccc1 (centres undefined),0,0,0,0,0,0
COc1ccc(C2/C(=C(\O)c3ccc4c(c3)OCCO4)C(=O)C(=O)N2c2nc(C)c(C(C)=O)s2)cc1 (centres undefined),0,0,0,0,0,0
Cc1nc2c(Cl)cccc2c2c1CC(CBr)O2 (centres undefined),0,0,0,0,0,0
COc1ccc(C2=[N+]([O-])C(C)(C)N(O)C2(C)C)cc1,0,0,0,0,0,0
SMILES,hgDAF12 agonist,ssDAF-12 act,SMARCA2 act,DAX1 inh-1,DAX1 inh-2,hcDAF12 agonist
COc1cnn(-c2cccc(C)c2)c(=O)c1Cl,0,0,0,0,0,0
O=C(Nc1nnc(-c2cccs2)o1)c1cccc(Oc2ccccc2)c1,0,0,0,0,0,0
CCOC(=O)N1CCC(Nc2c(-c3ccc(C)cc3)c(=O)c2=O)CC1,0,3.5,0,0,0,0
Cc1cc(Nc2cc(F)ccc2C)n2ncnc2n1,0,0,0,0,0,0
CN(C)S(=O)(=O)c1cc(NC(=O)[C@H](Cc2ccccc2)N2C(=O)c3ccccc3C2=O)ccc1Cl,0,0,0,0,0,0
COc1ccc(C(=O)Nc2ccc(Nc3ccccc3)cc2)cc1[N+](=O)[O-],0,0,0,0,0,0
Cc1[nH]c2ccccc2c1-c1csc(NC(=O)CSCCO)n1,0,0,0,0,5.5,0
C=CCOc1ccc(/C=C2\SC(=S)N(N3CCOCC3)C2=O)cc1,0,0,0,0,0,5.7
N#C/C(=C\c1ccccc1O)C(=O)Nc1ccccn1,0,0,0,0,0,5.8
